PubChem BioAssay (NCI)
Several values for one entry are separate records, joined by “and”; a condition that tells them apart may be missing. Identical values can stand only once. Compounds without any hit were thinned out: in the full panel of roughly 79,000, 15% have a hit. Where a structure was tested more than once in an assay, its records may differ in their call. Activity calls are given as the source filed them. No stated cut-off is given here; in the data, active means growth inhibition above about 70%; inactive means the rest.

Key:
[1] = NCI Yeast Anticancer Drug Screen. Data for the wt1 strain (AID 149);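 further: 0% = growth of vehicle-treated wt1 cultures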; conditions: S. cerevisiae wt1 strain (SPY 50644) growth inhibition, stronger effect = higher value
How it was run: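 Vehicle-normalised growth inhibition; strain wt1; compound exposure.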

[2] = NCI Yeast Anticancer Drug Screen. Data for the rad50EPP+ strain (AID 151);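 further: 0% = growth of vehicle-treated control cultures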; conditions: S. cerevisiae rad50 mutant strain, stronger effect = higher value
How it was run: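 One strain with a rad50 alteration (rad50EPP+) was compound-treated, its growth then compared to that of vehicle controls.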

[3] = NCI Yeast Anticancer Drug Screen. Data for the mgt1 strain (AID 153); conditions: S. cerevisiae mgt1 mutant growth inhibition, stronger effect = higher value
How it was run: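 After exposure of the mgt1 yeast mutant to compound, growth was measured and reported as inhibition compared with vehicle controls.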

[4] = NCI Yeast Anticancer Drug Screen. Data for the rad50 strain (AID 155);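 further: 0% = growth of vehicle-only cultures of the same strain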; conditions: S. cerevisiae rad50 strain growth inhibition, stronger effect = higher value
How it was run: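 A DNA repair-deficient yeast mutant serves as the test organism; compound-induced growth inhibition is calculated against vehicle-treated cells.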

[5] = NCI Yeast Anticancer Drug Screen. Data for the mec2-1 strain (AID 157); conditions: S. cerevisiae mec2-1 strain, stronger effect = higher value
How it was run: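 Test agents were screened against the mec2-1 yeast strain, with defined DNA repair or cell cycle alteration. Growth was scored as inhibition against vehicle-only controls.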

[6] = NCI Yeast Anticancer Drug Screen. Data for the rad14 strain (AID 159);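 further: 0% = growth of vehicle-treated control cultures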; conditions: S. cerevisiae rad14 strain growth inhibition, stronger effect = higher value
How it was run: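 Vehicle-treated cultures served as the baseline for growth inhibition of a DNA repair-mutant yeast strain exposed to each compound.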

[7] = NCI Yeast Anticancer Drug Screen. Data for the sgs1 mgt1 strain (AID 161);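 further: 0% = growth of cultures given vehicle only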; conditions: S. cerevisiae sgs1 mgt1 strain, stronger effect = higher value
How it was run: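 Read-out: growth inhibition vs vehicle controls. Cells: mutant yeast strain deficient in DNA damage repair.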

[8] = NCI Yeast Anticancer Drug Screen. Data for the CLN2oe strain (AID 163);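 further: 0% = growth of vehicle-only control cultures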; conditions: S. cerevisiae CLN2oe strain, stronger effect = higher value
How it was run: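 Here, growth inhibition in a cell-cycle-altered yeast strain after compound exposure was quantified against vehicle control growth.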

[9] = NCI Yeast Anticancer Drug Screen. Data for the cln2 rad14 strain (AID 165);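 further: 0% = growth equal to vehicle treated cultures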; conditions: S. cerevisiae cln2 rad14 strain, stronger effect = higher value
How it was run: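 Growth of compound-exposed yeast (cln2 rad14 genotype) measured and expressed as inhibition relative to vehicle.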

[10] = NCI Yeast Anticancer Drug Screen. Data for the bub3 strain (AID 167); conditions: S. cerevisiae bub3 mutant strain, stronger effect = higher value
How it was run: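 Inhibition values come from growth of compound-treated mutant yeast normalised to vehicle-treated controls.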

[11] = NCI Yeast Anticancer Drug Screen. Data for the wt2 strain (AID 169);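 further: 0% = growth of vehicle-treated yeast cultures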; conditions: S. cerevisiae wt2 strain growth inhibition, stronger effect = higher value
How it was run: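 Genetically defined yeast strains from a DNA-repair/cell-cycle panel were used. Compound-exposed yeast growth was measured, and the inhibition was calculated relative to vehicle treatment.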

[12] = NCI Yeast Anticancer Drug Screen. Data for the mlh1 strain (AID 171);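 further: 0% = growth of vehicle-treated control cultures of the same strain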; conditions: S. cerevisiae mlh1 strain growth inhibition, stronger effect = higher value
How it was run: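 Here the genetically defined yeast mutant is grown with each compound, and the extent to which its growth falls below that of vehicle-exposed cells is reported.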

[13] = NCI Yeast Anticancer Drug Screen. Data for the sgs1 strain (AID 173);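 further: 0% = growth of vehicle-only control cultures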; conditions: S. cerevisiae sgs1 mutant, stronger effect = higher value
How it was run: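 Relative growth inhibition, referenced to vehicle, was determined in a yeast strain with a defined alteration affecting DNA damage repair or cell cycle control after compound exposure.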

[14] = NCI Yeast Anticancer Drug Screen. Data for the mlh1 rad18 strain (AID 175); conditions: S. cerevisiae mlh1 rad18 strain growth inhibition, stronger effect = higher value
How it was run: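 In this whole-cell yeast screen, a strain with altered DNA damage repair is challenged with compound, and its growth is measured against matched vehicle-treated controls.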

[15] = NCI Yeast Anticancer Drug Screen. Data for the rad18 strain (AID 177); conditions: S. cerevisiae rad18 mutant growth inhibition, stronger effect = higher value
How it was run: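 Screen uses a yeast strain with a defined lesion in DNA damage repair; compound effect is read as loss of growth compared to untreated vehicle cultures.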

[16] = at 5.0 µM (retest, dose inferred, filed as 0.5)
[17] = at 50.0 µM (retest, dose inferred, filed as 5.0)

Measured: growth inhibition

Cc1cnc(/C=N\NC(N)=S)c2cccc(N)c12
42.1% (inactive) and 70% (active): [9]; at 50.0 µM
inactive: [1]; at 1.2 µM -63% | [1]; at 3.7 µM -49% | [1]; at 11.0 µM -36% | [1]; at 33.0 µM 58% | [2]; at 1.2 µM -68% | [2]; at 3.7 µM -57% | [2]; at 11.0 µM -45% | [2]; at 33.0 µM -38% | [2]; at 100.0 µM -4% | [3]; at 1.2 µM -78% | [3]; at 3.7 µM -69% | [3]; at 11.0 µM -12% | [3]; at 33.0 µM 43% | [4]; at 1.2 µM -81% | [4]; at 3.7 µM -43% | [4]; [16] 13% and 15% | [4]; at 11.0 µM -69% | [4]; at 33.0 µM 28% | [4]; at 50.0 µM 62.3% and 60% | [5]; at 1.2 µM -19% | [5]; at 3.7 µM -48% | [5]; [16] 7% and 21% | [5]; at 11.0 µM 13% | [6]; at 1.2 µM -92% | [6]; at 3.7 µM -75% | [6]; at 11.0 µM -35% | [6]; at 33.0 µM 45% | [7]; [16] 16% and 8% | [7]; at 50.0 µM 61.1% and 63% | [8]; at 1.2 µM -16% | [8]; at 3.7 µM -39% | [8]; at 11.0 µM -29% | [8]; at 33.0 µM 30% | [8]; at 100.0 µM 63% | [9]; [16] -8% and 9% | [9]; [17] 66% and -55% | [10]; at 1.2 µM -69% | [10]; at 3.7 µM -60% | [10]; [16] 15% and 9% | [10]; at 11.0 µM -50% | [10]; at 33.0 µM 25% | [11]; at 1.2 µM -73% | [11]; at 3.7 µM -48% | [11]; at 11.0 µM 5% | [11]; at 33.0 µM 56% | [12]; at 1.2 µM -75% | [12]; at 3.7 µM -79% | [12]; at 11.0 µM -43% | [12]; at 33.0 µM 27% | [13]; at 1.2 µM -39% | [13]; at 3.7 µM -42% | [13]; at 11.0 µM -13% | [13]; at 33.0 µM 49% | [14]; [16] 17% and 23% | [15]; at 1.2 µM -144% | [15]; at 3.7 µM -115% | [15]; at 11.0 µM -88% | [15]; at 33.0 µM 25%
48.4% (inactive) and 75.1% (active): [10]; at 50.0 µM
87% (active) and -11% (inactive): [10]; [17]
74% (active) and 60% (inactive): [5]; at 50.0 µM
83% (active) and 30% (inactive): [7]; [17]
active: [1]; at 100.0 µM 90% | [3]; at 100.0 µM 84% | [4]; [17] 80% and 71% | [4]; at 100.0 µM 83% | [5]; at 33.0 µM 82% | [5]; [17] 87% and 86% | [5]; at 100.0 µM 94% | [6]; at 100.0 µM 91% | [10]; at 100.0 µM 80% | [11]; at 100.0 µM 91% | [12]; at 100.0 µM 87% | [13]; at 100.0 µM 94% | [14]; [17] 85% and 82% | [14]; at 50.0 µM 75.2% and 89% | [15]; at 100.0 µM 85%

O=C1OC(c2ccc(Cl)cc2)Sc2ccccc21 (stereo unspecified)
active: [1]; at 33.0 µM 88% | [1]; at 100.0 µM 98% | [3]; at 33.0 µM 97% | [3]; at 100.0 µM 94% | [4]; at 33.0 µM 95% | [4]; [17] 88% | [4]; at 50.0 µM 83.8% | [4]; at 100.0 µM 92% | [5]; at 33.0 µM 96% | [5]; at 50.0 µM 86.5% | [5]; at 100.0 µM 98% | [6]; at 33.0 µM 98% | [6]; at 100.0 µM 98% | [7]; at 50.0 µM 85% | [8]; at 33.0 µM 97% | [8]; at 100.0 µM 97% | [10]; at 33.0 µM 96% | [10]; at 50.0 µM 93.9% | [10]; at 100.0 µM 97% | [11]; at 33.0 µM 84% | [11]; at 100.0 µM 98% | [12]; at 33.0 µM 97% | [12]; at 100.0 µM 98% | [13]; at 33.0 µM 96% | [13]; at 100.0 µM 97% | [14]; [17] 86% | [14]; at 50.0 µM 95% | [15]; at 33.0 µM 96% | [15]; at 100.0 µM 94%
inactive: [1]; at 1.2 µM 1% | [1]; at 3.7 µM 6% | [1]; at 11.0 µM 17% | [2]; at 1.2 µM 11% | [2]; at 3.7 µM 28% | [2]; at 11.0 µM 45% | [2]; at 33.0 µM 61% | [2]; at 100.0 µM 58% | [3]; at 1.2 µM 6% | [3]; at 3.7 µM 8% | [3]; at 11.0 µM 17% | [4]; at 1.2 µM 7% | [4]; at 3.7 µM 13% | [4]; [16] 5% | [4]; at 11.0 µM 62% | [5]; at 1.2 µM 9% | [5]; at 3.7 µM 17% | [5]; [16] -7% | [5]; at 11.0 µM 33% | [5]; [17] 35% | [6]; at 1.2 µM 7% | [6]; at 3.7 µM 11% | [6]; at 11.0 µM 25% | [7]; [16] 4% | [7]; [17] 52% | [8]; at 1.2 µM 9% | [8]; at 3.7 µM 13% | [8]; at 11.0 µM 27% | [9]; [16] -61% | [9]; [17] -14% | [9]; at 50.0 µM -26.9% | [10]; at 1.2 µM 11% | [10]; at 3.7 µM 15% | [10]; [16] 7% | [10]; at 11.0 µM 29% | [10]; [17] 46% | [11]; at 1.2 µM 6% | [11]; at 3.7 µM 6% | [11]; at 11.0 µM 31% | [12]; at 1.2 µM 6% | [12]; at 3.7 µM 12% | [12]; at 11.0 µM 27% | [13]; at 1.2 µM 2% | [13]; at 3.7 µM 11% | [13]; at 11.0 µM 37% | [14]; [16] 16% | [15]; at 1.2 µM 6% | [15]; at 3.7 µM 15% | [15]; at 11.0 µM 68%
